High-throughput results deposited in PubChem BioAssay by National Center for Advancing Translational Sciences (NCATS).
Hits are enriched below; roughly 2.4% of the tested compounds scored in any of these assays.
WRN inhibitor – blocks human WRN helicase. Q14191. WRN helicase unwinding, fluorescent forked duplex, kinetic. Potency, µM (highest dose often 114 µM), for the others: top-dose activity change, negative = inhibition, usual class: inhibitors. 360,000 tested, 0.46% active; further: potency means the concentration at half of the fitted maximal effect; on the % scale 0 is the no-effect control and ±100 the full control effect; nearly all actives have a fitted effect of over 55% in size
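Fluorescence dequenching readout, ex 525 nm/em 598 nm, kinetic mode: forked duplex DNA (100 nM final) with adjacent fluorophore and quencher unwound by WRN (20 nM final) with 2 mM ATP. Compound preincubation 15 min, room temperature.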
Pol eta inh-1 – DNA polymerase eta (human) inhibition; Potency, µM (top dose mostly 114 µM), for inactives: at the top dose activity change, negative = inhibition, usual class: inhibitors; Q9Y253; 390,000 tested, 1.2% active; recombinant Pol eta, fluorescent DNA replication assay; further: potency means the concentration at half of the fitted maximal effect; on the % scale 0 is the no-effect control and ±100 the full control effect
Target sequence (Q9Y253 whole entry, looked up): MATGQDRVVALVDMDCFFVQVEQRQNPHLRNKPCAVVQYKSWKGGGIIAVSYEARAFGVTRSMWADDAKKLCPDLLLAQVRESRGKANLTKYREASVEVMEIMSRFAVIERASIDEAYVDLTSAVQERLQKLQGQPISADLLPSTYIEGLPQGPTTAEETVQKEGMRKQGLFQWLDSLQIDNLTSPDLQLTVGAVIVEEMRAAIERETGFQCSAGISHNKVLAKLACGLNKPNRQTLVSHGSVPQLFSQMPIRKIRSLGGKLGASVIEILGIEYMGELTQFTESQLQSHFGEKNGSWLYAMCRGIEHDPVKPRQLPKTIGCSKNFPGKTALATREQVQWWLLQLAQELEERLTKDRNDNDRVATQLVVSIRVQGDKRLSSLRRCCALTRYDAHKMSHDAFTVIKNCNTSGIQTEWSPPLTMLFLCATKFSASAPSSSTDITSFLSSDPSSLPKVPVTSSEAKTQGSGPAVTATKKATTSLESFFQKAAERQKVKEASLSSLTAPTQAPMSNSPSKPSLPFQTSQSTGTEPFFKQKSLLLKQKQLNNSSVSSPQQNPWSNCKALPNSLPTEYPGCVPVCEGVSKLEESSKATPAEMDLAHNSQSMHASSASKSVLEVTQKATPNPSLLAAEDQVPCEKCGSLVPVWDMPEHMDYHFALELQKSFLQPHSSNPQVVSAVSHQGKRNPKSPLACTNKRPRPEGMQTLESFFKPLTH
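Fluorescent replication assay: 50 nM final substrate added after a 15 min room-temperature compound preincubation with 10 nM enzyme. Signal taken at 0 min and again at 10 min.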
POLB inh – blocks human DNA polymerase beta activity | P06746 | Pol beta primer extension/strand displacement, fluorescence kinetic | Potency, µM (titrated, usually from 114 µM), for inactives: at the top dose activity change, negative = inhibition, most hits filed as inhibitors | 340,000 tested, 1.3% active; further: potency means the concentration at half of the fitted maximal effect; on the % scale 0 is the no-effect control and ±100 the full control effect
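Enzyme-only controls used 10 nM Pol beta; buffer lacking enzyme served as negative control. Compound preincubated 15 min, then 50 nM substrate added; 0 and 10 min reads at room temperature.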
Pol kappa inh-1 – inhibitors of human DNA polymerase kappa; Q9UBT6; purified Pol kappa, fluorescent DNA synthesis assay, 10 min; Potency, µM (titrated, usually from 107 µM), inactives show at the highest dose activity, negative = inhibition, most hits filed as inhibitors; 400,000 tested, 0.53% active; further: potency means the concentration at half of the fitted maximal effect; on the % scale 0 is the no-effect control and ±100 the full control effect
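Kinetic fluorescence screen: compound preincubated 15 min RT with 10 nM enzyme; 50 nM substrate (final) initiates; reads at 0/10 min.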
FEN1 inh – human FEN1 inhibition. P39748. Recombinant FEN1 flap cleavage, fluorescence, 15 min. Potency, µM (highest dose often 114 µM), without a hit: at the top dose activity change, negative = inhibition, actives largely listed as inhibitors. 390,000 tested, 0.35% active; further: potency means the concentration at half of the fitted maximal effect; on the % scale 0 is the no-effect control and ±100 the full control effect; nearly all actives have a fitted effect of over 65% in size
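Recombinant FEN1 (10 nM) was preincubated with pin-transferred compounds for 15 min at room temperature, then flap DNA substrate (50 nM final) was added. Plates were read at 0 and 15 min, and normalized concentration–response data were fitted to a four-parameter Hill equation.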
POLI inh – DNA polymerase iota (human) inhibition; Q9UNA4; Pol iota fluorescent replication assay, 10 min; Potency, µM (highest dose often 115 µM), for the others: top-dose activity, negative = inhibition, actives largely listed as inhibitors; 390,000 tested, 1% active; further: potency means the concentration at half of the fitted maximal effect
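Fluorescent replication assay read twice, at 0 min and 10 min after adding 50 nM (final) substrate. Enzyme (10 nM) and compounds were first incubated 15 min at room temperature; enzyme-free buffer wells were negative controls.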
TbPGK inh – TbPGK inhibition, hit validation; shares compounds with Pol kappa inh-1; TbPGK coupled GAPDH assay, Kinase-Glo luminescence; Potency, µM (series often up to 57.5 µM), for inactives: top-dose activity change, negative = inhibition, most hits filed as inhibitors; 500 tested, 79% active; further: potency means the concentration at half of the fitted maximal effect; on the % scale 0 is the no-effect control and ±100 the full control effect; nearly all actives have a fitted effect of over 65% in size
Pol iota confirm – Human Pol iota inhibitor confirmatory assay | shares compounds with Pol kappa inh-1 | Pol iota primer extension, TAMRA/BHQ fluorescence | Potency, µM, most hits filed as inhibitors | 1,500 tested, 77% active | AID 720496; further: potency means the concentration at half of the fitted maximal effect
GALK confirm – galactokinase (human) inhibition, confirmation | AID 2015 | purified GALK, Kinase-Glo ATP depletion luminescence | Potency, µM (doses to about 115 µM), for the others: at the top dose activity, negative = inhibition, most hits filed as inhibitors | 150 tested, 70% active | shares compounds with Pol eta inh-1
Redox cycling – counter-screen for GALK inhibitors: redox cycling H2O2 generation; shares compounds with Pol eta inh-1; Phenol red-HRP H2O2 redox cycling, absorbance 600 nm; 150 tested, 40% active; AID 2035; Potency, µM (top dose mostly 115 µM), without a hit: at the top dose activity change, negative = H2O2 signal, most hits filed as inhibitors
HEK293 viability – reduces HEK-293 cell viability in GALK counter-screen; shares compounds with Pol eta inh-1; HEK-293 viability, ATP luminescence (CellTiter-Glo), 24/48 h; Potency, µM (doses to about 46.1 µM), without a hit: top-dose activity change, negative = cytotoxicity, actives largely listed as inhibitors; 170 tested, 10% active; AID 2547; further: potency means the concentration at half of the fitted maximal effect; on the % scale 0 is the no-effect control and ±100 the full control effect
Pol kappa inh-2 – confirmation of human DNA polymerase kappa inhibitors; Potency, µM, hits mostly inhibitors; AID 720501; purified Pol-kappa, fluorescent strand-displacement substrate; 920 tested, 76% active; shares compounds with Pol eta inh-1; further: potency means the concentration at half of the fitted maximal effect
Pol eta inh-2 – Pol eta (human) inhibition, cherry-pick confirmation | shares compounds with Pol eta inh-1 | Pol eta primer extension, TAMRA/BHQ fluorescence, 10 min | Potency, µM, most hits filed as inhibitors | 2,600 tested, 64% active; further: potency means the concentration at half of the fitted maximal effect
* marks the source's active call; other numbers are inactive results; ? = inconclusive; nt = no result shown; [ ] = remark or other dose. The call rests on the fitted dose curve; in most records, active means well fitted curve in the direction sought with a large enough effect; inconclusive means small, poorly fitted or top-dose-only effect, or another doubt; inactive means no such curve, though single readings can be large; an effect the other way counts as inactive or inconclusive.

SMILES	WRN inhibitor	Pol eta inh-1	POLB inh	Pol kappa inh-1	FEN1 inh	POLI inh	Pol iota confirm	Pol kappa inh-2	Pol eta inh-2	others
O=P(c1ccccc1)(c1ccccc1)c1cc(S(=O)(=O)O)ccc1O	-30%[57.1 µM]	20µM*	10µM*	?	1%	25µM*	24*	42*	60*
CCc1nnc(NC(=O)CSc2sc3c(O)cc(=O)[nH]c3c2C#N)s1	13µM*	3.5µM*	0.56µM*	8.9µM*	4.5µM*	1.8µM*	42*	17*	30*
Cc1ccc2nc(/C(C#N)=C/c3ccc(-c4cccc(Cl)c4)o3)[nH]c2c1	nt	89µM*	?	50µM*	-27%	79µM*	19*	19*	67*
COc1ccccc1-n1c(=O)c(C#N)c(-c2ccc([N+](=O)[O-])cc2)c2cc(C(=O)c3cc(F)ccc3O)cnc21	9%	5%	-1%	0%	-18%	-18%	nt	nt	nt
NC(=O)C(CC(=O)O)NC(=O)[C@@H]1CCOc2c(I)cc([N+](=O)[O-])cc2C(=O)N[C@@H](CCC(=O)O)C(=O)N[C@@H](CO)C(=O)N1 (some centres undefined)	-3%	?	-10%	?	4%	?	nt	nt	nt
O=C(O)c1ccc(NC2=C/C(=N/S(=O)(=O)c3ccccc3)c3ccccc3C2=O)cc1	?	8.9µM*	-24%	-11%	?	?	19*	nt	21*	GALK confirm=?;Redox cycling=6µM*;HEK293 viability=11µM*
CCCCCCCCn1c2c(c(=N)c3ccccc31)CCC2	7%	-16%	6%	-4%	-14%	86%	nt	nt	nt
O=C(O)[C@@H](O)[C@@H](O)[C@@H](O[C@H]1O[C@@H](CO)[C@@H](O)[C@@H](O)[C@@H]1O)[C@@H](O)CO	nt	nt	nt	-3%[12 µM]	nt	nt	nt	nt	nt
O=c1c2ccccc2nc2ccc(NCc3ccco3)nn12	?	?	?	-37%	-21%	?	nt	nt	?
COc1ccc(-c2csc(NC(=S)NC(=O)c3cccs3)n2)cc1Br	-36%	-8%	0%	-6%	-6%	99%	nt	nt	nt
CN(C)c1ccnc(-c2ccccc2C(F)(F)F)n1	nt	nt	nt	-5%[60.1 µM]	nt	nt	nt	nt	nt
O=C(c1cccc(-n2cccc2)c1)N1CCN(S(=O)(=O)c2c(F)cccc2F)CC1	?	20µM*	?	?	-13%	22µM*	67*	nt	76*
CCOc1ccc(NC(=O)c2ccc3c(c2)nnn3C2CCCC2)cc1	nt	-5%	21%	13%	-5%	-1%	nt	nt	nt
O=C(/C=C/c1ccco1)c1cccnc1	?	14µM*	-25%	?	-22%	?	67*	nt	30*
COc1cccc(NC(=O)CN(C)C(=O)c2cc3c(s2)CCC3)c1	?	3.5µM*	nt	32µM*	-12%	22µM*	34*	nt	76*
Cc1ccc(NC(=O)c2ccc(NC(=O)N3CCSc4nc(C)cc(C)c43)cc2)c(Cl)c1	nt	2%	7%	-9%	12%	10%	nt	nt	nt
C[n+]1cccc2cccc([O-])c21	-15%[11.6 µM]	22µM*	28µM*	?	?	1.6µM*	24*	nt	43*	GALK confirm=24µM*;Redox cycling=12µM*;HEK293 viability=5%
COC(=O)c1ccc(COc2ccc(/C=N/Nc3cccc(C(=O)O)c3)cc2)cc1	-6%[11.6 µM]	18µM*	-30%	?	-12%	32µM*	60*	nt	27*
Oc1cccc(/C=N/NC(=S)Nc2cccnc2)c1O	?	20µM*	16µM*	?	?	7.9µM*	38*	nt	85*
CC[C@H]1OC(=O)[C@H](C)C(=O)[C@H](C)[C@@H](OC2O[C@H](C)C[C@H](N(C)C)[C@@H]2O)[C@@](C)(OC)C[C@@H](C)C(=O)[C@@H](C)C2N(CCCCn3cnc(-c4cccnc4)c3)C(=O)O[C@@]21C (some centres undefined)	nt	nt	nt	1%[19.4 µM]	nt	nt	nt	nt	nt
C=CCn1c(C)cc(C(=O)Cn2ncc(Cl)c(Cl)c2=O)c1C	?	28µM*	11µM*	?	-12%	20µM*	?	nt	76*
Cc1ccc(C(=O)COC(=O)COc2ccccc2[N+](=O)[O-])s1	-4%	?	nt	-16%	15%	-7%	nt	nt	nt
COc1ccc(C(=O)N/N=C/c2ccc(OC(=O)c3cccc4ccccc34)c([N+](=O)[O-])c2)cc1	-14%	?	11µM*	?	-2%	?	?	67*	nt
Cc1ccc(C(=O)N2CCCCC2)cc1NC(=O)c1nsc2ccccc12	nt	-14%	?	-9%[60.1 µM]	-15%	-9%	nt	nt	nt
O=S(=O)(NCc1cccs1)c1ccc(Br)s1	nt	nt	18%	nt	nt	nt	nt	nt	nt	GALK confirm=-9%;Redox cycling=0%;HEK293 viability=13%
CCc1nnc(NC(=O)C(=O)c2cc(C)n(-c3ccccc3)c2C)s1	nt	50µM*	15%	-5%	-3%	-21%	?	13*	85*
Cc1nn(Cc2noc(C(=O)NCC3CCCO3)n2)c(C)c1Br (centres undefined)	3%[57.1 µM]	-20%	8%	10%	7%	18%	nt	nt	nt	GALK confirm=-8%;Redox cycling=4%;HEK293 viability=-5%
O=c1cc(-c2ccccc2)oc2cc(O)c(O)c(O)c12	?	3.2µM*	nt	20µM*	35µM*	?	?	nt	15*
